High-throughput results as filed in PubChem BioAssay.
The list is not random: actives were taken first. Their share in the collection is about 2.4%.
D2 PAM-1: human D2 receptor positive allosteric modulation; P14416; DiscoveRx D2 beta-arrestin cells, luminescence, 90 min; 100% = 57 uM dopamine signal; potentiation, % (test concentration not listed); hit rate 0.23% among 360,000; AID 624464; in the data active means potentiation above about 50%
Target sequence (P14416 whole entry, looked up): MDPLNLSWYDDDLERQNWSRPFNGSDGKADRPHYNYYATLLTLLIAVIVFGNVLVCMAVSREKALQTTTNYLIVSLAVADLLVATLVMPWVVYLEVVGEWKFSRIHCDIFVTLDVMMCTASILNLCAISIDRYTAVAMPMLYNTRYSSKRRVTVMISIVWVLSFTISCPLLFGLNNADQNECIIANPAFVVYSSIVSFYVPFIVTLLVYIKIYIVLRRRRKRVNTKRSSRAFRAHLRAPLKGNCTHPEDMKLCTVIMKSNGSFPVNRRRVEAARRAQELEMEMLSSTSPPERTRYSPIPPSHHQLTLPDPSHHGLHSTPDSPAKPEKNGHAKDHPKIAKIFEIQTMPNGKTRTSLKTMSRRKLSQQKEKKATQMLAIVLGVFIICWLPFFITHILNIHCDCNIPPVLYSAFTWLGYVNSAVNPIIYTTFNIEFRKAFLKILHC
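D2 cells co-treated with compound plus 50 nM dopamine (EC20) for 90 min at 37 deg C to detect potentiation. Beta-arrestin recruitment was read as enzyme-fragment luminescence after 1 h at ambient temperature. Full response was set by 57 uM dopamine.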
D2 ag-1: agonists of human D2 dopamine receptor; P14416; HEK293 T-REx D2 cells, calcium flux agonist mode; activation, % at 2 µM; hit rate 0.53% among 340,000; AID 485358;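 active means activation over 3 SD above normal in the single-dose calcium agonist read, cut at about 30% in these data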; further: 0% is about no effect
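Tetracycline-induced HEK293 T-REx cells with force-coupled D2 receptor, plated overnight at 30 C, loaded with no-wash calcium dye. After a 10 s baseline, compound was pin-added and calcium flux read kinetically for 180 s; calcium rises flagged agonists.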
D2 ag-2: activates the human D2 dopamine receptor | P14416 | DiscoveRx PathHunter D2 beta-arrestin, luminescence, 90 min; 100% = 57 uM dopamine signal | activation, % (no concentration beside the values) | hit rate 0.084% among 360,000; in the data active means activation above about 40%
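Agonist mode: compounds alone added to overnight-plated D2 PathHunter cells for 90 min at 37 C, with 57 uM final dopamine (EC100) defining full response. Beta-arrestin recruitment detected by chemiluminescent reagent, read after 1 h at ambient temperature.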
D2 antagonist: antagonists of human D2 dopamine receptor | P14416 | HEK293 TREx D2 cells, calcium flux, dopamine EC80 | inhibition, % at 10 µM | hit rate 2% among 340,000 | AID 485344; in the data active means inhibition above about 30%; inactive means below that, where a call was filed; further: 0% is about no effect
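Tetracycline-induced HEK293 T-REx cells expressing D2 force-coupled to calcium signalling were dye-loaded, exposed to compound for 180 s, then challenged with an EC80 of dopamine; calcium flux was followed kinetically for a further 180 s.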
D2 PAM-2: positive allosteric modulators of human D2 dopamine receptor | potentiation, % at 10 µM | P14416 | hit rate 0.34% among 340,000 | HEK293 T-REx D2, calcium flux, EC20 dopamine potentiation;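 active means potentiation over 3 SD above the plate norm, cut at about 30% in these data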; further: 0% is about no effect
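Potentiation of an EC20 dopamine calcium response is measured in a force-coupled, tetracycline-inducible Hek293 Trex D2 line. Compound-only kinetic reads over 180 s flag agonists before dopamine addition.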
The depositor's hits bear a star.

Results for O=C(NNC1=Nc2ccccc2SC1)c1cccc([N+](=O)[O-])c1 ?
D2 PAM-1: -14; D2 ag-1: 0; D2 ag-2: -3; D2 antagonist: 71*; D2 PAM-2: -25

Results for O=C(CCCN1CCOC(c2ccccc2)C1)c1ccc(F)cc1 (stereo not given) ?
D2 PAM-1: -4; D2 ag-1: 0; D2 ag-2: -5; D2 antagonist: 49*; D2 PAM-2: -27

How did CCOC(=O)Cc1cc(=O)n2[nH]c(C)c(-c3ccc(OC)cc3)c2n1 do in these assays?
D2 PAM-1: -15; D2 ag-1: -1; D2 ag-2: -1; D2 antagonist: -12; D2 PAM-2: 31*

What do the screens show for `CCc1nnc2n1N=C(c1ccc(OC)cc1)CS2`?
D2 PAM-1: -7; D2 ag-1: 0; D2 ag-2: -3; D2 antagonist: 34*; D2 PAM-2: 4

How did CCOC(=O)C1(C)CCN1C(=O)c1cccc(Cl)c1 (stereo not given) do in these assays?
D2 PAM-1: 4; D2 ag-2: 42*

What do the screens show for `CC(C)n1c(O)c(N=NC(=O)CNC(=O)c2cccnc2)c2ccccc21`?
D2 PAM-1: -34; D2 ag-1: 0; D2 ag-2: -5; D2 antagonist: 41*; D2 PAM-2: 3

What do the screens show for `CCCN(CCC)c1ccc(/C=C/c2ccc3cc(OCC)ccc3n2)cc1`?
D2 PAM-1: -3; D2 ag-1: 38*; D2 ag-2: 1; D2 antagonist: -6; D2 PAM-2: -4

What do the screens show for `COc1cc(-c2nc3nc[nH]n3c2Nc2ccc(C(C)C)cc2)ccc1O`?
D2 ag-1: 1; D2 PAM-2: -1

How did CCOc1cc(C2C(C(=O)OC)=C(C)N=C3SC(C)C(=O)N32)ccc1OC(C)=O (stereo not given) do in these assays?
D2 PAM-1: -14; D2 ag-1: 0; D2 ag-2: -3; D2 antagonist: -1; D2 PAM-2: 4

Results for Cc1ccc(Cn2c(C)c3cnn(CC(=O)NCCc4ccc(Cl)cc4)c(=O)c3c2C)cc1 ?
D2 ag-1: 0; D2 PAM-2: 0

How did O=C(Nc1cccc(C(F)(F)F)c1)c1cc2ncc(Br)cn2n1 do in these assays?
D2 PAM-1: -5; D2 ag-1: 1; D2 ag-2: -2; D2 antagonist: 53*; D2 PAM-2: -25

What do the screens show for `CCc1ccc(C(=O)NNC(=O)Cn2c(=O)cnc3ccccc32)cc1`?
D2 PAM-1: -3; D2 ag-1: 0; D2 ag-2: -3; D2 antagonist: -12; D2 PAM-2: 6

Results for OC(CN1CCN(c2ccccc2F)CC1)c1ccc(F)cc1 (stereo not given) ?
D2 PAM-1: -9; D2 ag-1: 0; D2 ag-2: 9; D2 antagonist: 1; D2 PAM-2: 10

Results for COc1ccccc1C(=O)Nc1ccc2nc(SCCOc3ccccc3C)sc2c1 ?
D2 ag-1: -2; D2 PAM-2: 14

What do the screens show for `COc1ccc(CCNCC(=O)Nc2ccc(C)c(S(=O)(=O)N(C)C)c2)cc1`?
D2 PAM-1: -17; D2 ag-1: 2; D2 ag-2: -1; D2 antagonist: 33*; D2 PAM-2: -5

How did COc1cccc(NCc2ccc([N+](=O)[O-])s2)c1 do in these assays?
D2 PAM-1: 50*; D2 ag-1: 0; D2 ag-2: 10; D2 antagonist: -29; D2 PAM-2: 19

Results for CCc1ccc(S(=O)(=O)c2nnn3c2nc(Nc2cccc(C)c2C)c2sccc23)cc1 ?
D2 ag-1: -1; D2 PAM-2: 3

How did CCOc1ccc(NC(=O)CSc2cc(C)c3ccccc3n2)cc1 do in these assays?
D2 ag-1: 1

What do the screens show for `Cc1[nH]nc2c1C1(CCOCC1)C(C#N)=C(N)O2`?
D2 PAM-1: 0; D2 ag-1: 1; D2 ag-2: -5; D2 antagonist: 6; D2 PAM-2: -3

How did O=C(Oc1ccccc1C(=S)N1CCOCC1)c1ccc([N+](=O)[O-])cc1[N+](=O)[O-] do in these assays?
D2 PAM-1: 58*; D2 ag-1: 1; D2 ag-2: inconclusive; D2 antagonist: -13; D2 PAM-2: -4

Results for COC(=O)c1ccc(CN2CCCC(C(=O)c3cc(F)ccc3OC)C2)cc1 (stereo not given) ?
D2 PAM-1: -3; D2 ag-1: 1; D2 ag-2: -1; D2 antagonist: 17; D2 PAM-2: -22

How did CCOc1ncccc1C(=O)OCC(=O)NC1CCCCCC1 do in these assays?
D2 PAM-1: -22; D2 ag-1: -1; D2 ag-2: 0; D2 antagonist: 31*; D2 PAM-2: -5

How did COc1ccc(NS(=O)(=O)c2ccc(C)c(C(=O)N3CCCCCCC3)c2)cc1 do in these assays?
D2 PAM-1: 18; D2 ag-1: -1; D2 ag-2: -1; D2 antagonist: -10; D2 PAM-2: 0

How did COc1ccc(C(=O)Nc2ccc(C(=O)OCC(=O)c3cccc4ccccc34)cc2)cc1 do in these assays?
D2 PAM-1: -17; D2 ag-1: 1; D2 ag-2: 3; D2 antagonist: 76*; D2 PAM-2: 0

Results for COc1ccc(Cl)c2c1[nH]c1nc(SCc3ccccn3)nnc12 ?
D2 PAM-1: -17; D2 ag-1: -1; D2 ag-2: 1; D2 antagonist: 43*; D2 PAM-2: -10

How did COC(=O)C1=C(C(=O)c2ccc(C)cc2)C(c2ccc(OC)c(OC)c2)n2nnnc2N1 (stereo not given) do in these assays?
D2 PAM-1: -23; D2 ag-1: 1; D2 ag-2: -5; D2 antagonist: 33*; D2 PAM-2: -16

What do the screens show for `COc1ccc(CCNC(=O)COC(=O)c2cccs2)cc1OC`?
D2 PAM-1: 2; D2 ag-1: -1; D2 ag-2: 6; D2 antagonist: 7; D2 PAM-2: 14

How did O=C(c1ccco1)N1CCN(C(=O)c2ccco2)CC1 do in these assays?
D2 PAM-1: -4; D2 ag-2: -2

What do the screens show for `Clc1ccc(OCCCCCN2CCCC2)c(Br)c1`?
D2 PAM-1: -25; D2 ag-1: 3; D2 ag-2: 1; D2 antagonist: -7; D2 PAM-2: -44

What do the screens show for `CCOc1ccc(C2c3c(oc4ccc(C)cc4c3=O)C(=O)N2CCCN(C)C)cc1` (stereo not given)?
D2 ag-1: -1; D2 PAM-2: 15

How did Cc1ccc(OCCCC(=O)Nc2sc3c(c2C(N)=O)CCCC3)cc1 do in these assays?
D2 ag-1: -4; D2 PAM-2: 6

How did CC(C)(C)OC(=O)N1CCC(CC2CC(c3cccc(Br)c3)=NO2)(C(=O)NCC2CCCCC2)CC1 (stereo not given) do in these assays?
D2 PAM-1: -8; D2 ag-1: 0; D2 ag-2: -2; D2 antagonist: -15; D2 PAM-2: -7
